# Measurements: PubChem BioAssay (NCATS)
# Values joined by “and” are separate entries in the source; they are usually repeats but may differ in a detail not shown here. Equal entries are not always repeated. Results filed as inconclusive are left out. Where a call stands in place of a potency, no number is given. Active and inactive are the calls of the source. Calls come from the whole dose curve; as a rule, active = well fitted cell-killing curve with a large enough effect; inconclusive = small, poorly fitted or top-dose-only effect, or effect the other way; inactive = flat fitted curve, though single readings scatter.
# System: JEG-3
# Test: Primary qHTS to identify gynecologic anti-cancer compounds using libraries of approved drugs and bioactive compounds (AID 1345084); note: nearly all actives have a fitted effect of over 55% in size
# Conditions: Gynecologic cancer cell panel viability, ATPlite luminescence, 48 h; series mostly up to 57.5 µM
# Procedure, shortened: (§1)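 In this quantitative HTS, cell killing is estimated from loss of ATP-dependent luciferase light. Cells see five compound concentrations over a 48 h exposure.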
# Potency is the fitted concentration of half-maximal effect.
row,Structure (SMILES),Potency
1,CNCc1ccc(-c2[nH]c3cc(F)cc4c3c2CCNC4=O)cc1,inactive
2,S=C(NCc1ccc2c(c1)OCO2)N1CCN(c2ncnc3c2oc2ccccc23)CC1,inactive
3,NC[C@H](O)c1ccc(O)c(O)c1,inactive
4,CCCS(=O)(=O)Nc1ccc(F)c(C(=O)c2c[nH]c3ncc(Cl)cc23)c1F,inactive
5,Cc1ccc(-n2nc(C(C)(C)C)cc2NC(=O)Nc2ccc(OCCN3CCOCC3)c3ccccc23)cc1,inactive
6,O=C(O)CCc1ccc(NCc2cccc(Oc3ccccc3)c2)cc1,inactive
7,Oc1ccc(C2CNCCc3c2cc(O)c(O)c3Cl)cc1 (stereo not given),inactive

# System: OV90
# Test: as above
# Conditions: Gynecologic cancer cell panel viability, ATPlite luminescence, 48 h; series mostly up to 57.5 µM
# Procedure, shortened: as §1
row,Structure (SMILES),Potency
1,CCc1cncnc1N1CCN(Cc2nc3ccc(C(F)(F)F)cc3[nH]2)CC1,inactive
2,N#CC[C@H](C1CCCC1)n1cc(-c2ncnc3[nH]ccc23)cn1,inactive
3,Cn1cnc([N+](=O)[O-])c1Sc1ncnc2nc[nH]c12,3.98 µM (active) and 7.08 µM (active)
4,Cc1oncc1C(=O)Nc1ccc(C(F)(F)F)cc1,17.8 µM (active)
5,CCc1cc(Nc2nccc(-c3c(-c4ccc(OC)c(C(=O)Nc5c(F)cccc5F)c4)nc4ccccn34)n2)c(OC)cc1N1CCC(N2CCN(S(C)(=O)=O)CC2)CC1,inactive
6,COc1ccccc1[C@H](c1cccc2ccccc12)[C@@](C)(C#N)C(=O)N1CCC(c2cccc(C(F)(F)F)c2)CC1,inactive
7,C#Cc1cccc(Nc2ncnc3cc(OCCOC)c(OCCOC)cc23)c1,inactive
8,COc1cccc2cc(-c3nc(C4CCC(C(=O)O)CC4)n4ncnc(N)c34)[nH]c12 (stereo not given),7.94 µM (active)
